PubChem BioAssay AID1423 (NMMLSC, 2008)
The campaign covered roughly 220,000 compounds. About 750 (0.34%) were called active. The entries come from a sample that favours actives as a whole. Values without a mark were called inactive. No stated cut-off is given here; in the data, active means response below about 60% or above about 140%; inactive means in between.

What follows are molecules tested against Guanine nucleotide-binding protein G(o) subunit alpha (Homo sapiens) (UniProt P09471) (assay: RGS8-Galphao binding modulators, primary screen, biochemical, multiplexed bead flow cytometry (AID 1423;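 further: Galphao activated as the GDP aluminium fluoride complex binding bead-coupled RGS8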)). Conditions: at 10 µM, actives lie on both sides.
Guanine nucleotide-binding protein G(o) subunit alpha (Homo sapiens), sequence (P09471 whole entry, looked up): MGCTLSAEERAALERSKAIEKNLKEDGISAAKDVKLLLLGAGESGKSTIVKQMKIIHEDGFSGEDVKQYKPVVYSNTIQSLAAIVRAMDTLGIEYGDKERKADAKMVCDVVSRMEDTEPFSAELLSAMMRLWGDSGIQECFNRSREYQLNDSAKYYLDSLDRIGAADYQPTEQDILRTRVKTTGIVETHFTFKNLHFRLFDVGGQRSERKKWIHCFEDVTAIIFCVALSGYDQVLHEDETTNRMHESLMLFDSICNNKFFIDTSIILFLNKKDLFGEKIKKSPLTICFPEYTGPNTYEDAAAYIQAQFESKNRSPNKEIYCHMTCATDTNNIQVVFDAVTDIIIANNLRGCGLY
Molecule `C[C@@H]1NC(=O)c2cc([N+](=O)[O-])cc(F)c2NCCC[C@@H](C(N)=O)NC(=O)[C@H](CC(N)=O)NC1=O` has a response (percent of control binding) of 100%.
In the case of `Oc1ccc2ccccc2c1N=Nc1nccs1`, the response (percent of control binding) is reported as 99.8%.
`CCOC(=O)C1C(c2ccc(Cl)cc2)NC(=S)NC1(O)C(F)(F)F` (configuration not stated) was tested, and the response (percent of control binding) was 102%.
`CC(=O)c1c(C)[nH]c(C(=O)OCC(=O)Nc2sc3c(c2C#N)CCCC3)c1C` gave a response (percent of control binding) of 101%.
`COCCCN1C(=O)C(=O)/C(=C(/O)c2ccc3c(c2)CC(C)O3)C1c1cccnc1` (configuration not stated) was tested, and the response (percent of control binding) was 89.7%.
For `O=C(CCSc1ccccc1)N1CCN(c2ccccc2F)CC1`, the response (percent of control binding) was 99.9%.
`CCN(CC)CCNCC(=O)Nc1ccc(Oc2ccccc2)cc1` gave a response (percent of control binding) of 99.5%.
Molecule `Cc1c(C(=O)Nc2cccc(-c3nnc4n3CCCCC4)c2)oc2ccccc12` has a response (percent of control binding) of 101%.
Molecule `CC(=O)c1cc2c(cc1NC(=O)CN1CCCCCC1)OCO2` has a response (percent of control binding) of 111%.
Molecule `Cc1ccc(NC(=O)CNCc2ccccn2)cc1S(=O)(=O)N(C)C` has a response (percent of control binding) of 97.7%.
In the case of `COc1ccc(C2=NOC(COC(=O)c3ccc4ccccc4n3)C2)cc1` (configuration not stated), the response (percent of control binding) is reported as 101%.
`O=C(OCC1O[C@@H](OC(=O)c2cc(O)c(O)c(O)c2)[C@@H](OC(=O)c2cc(O)c(O)c(O)c2)[C@@H](OC(=O)c2cc(O)c(O)c(O)c2)[C@@H]1OC(=O)c1cc(O)c(O)c(O)c1)c1cc(O)c(O)c(O)c1` (some centres not stated) was tested, and the response (percent of control binding) was 46.9% (active).
`COc1cc(OC)nc(NC(=O)CCl)n1` showed a response (percent of control binding) of 100%.
Molecule `O=C(CC1SC(=Nc2ccccc2F)N(CCN2CCOCC2)C1=O)Nc1ccc(F)cc1F` (configuration not stated) has a response (percent of control binding) of 97.3%.
With `COc1cc(C2/C(=C(\O)c3ccc4c(c3)CC(C)O4)C(=O)C(=O)N2Cc2ccco2)ccc1O` (configuration not stated) the response (percent of control binding) was 12.8% (active).
For `NC(=O)CSc1c[nH]c2ccccc12`, the response (percent of control binding) was 27.5% (active).
Molecule `O=C(NCCCN1CCOCC1)c1ccccc1NS(=O)(=O)c1ccc(Br)cc1` has a response (percent of control binding) of 99.3%.
For `Oc1ccc(-c2onc3ccc(Cl)cc23)cc1`, the response (percent of control binding) was 144% [activator] (active).
`O=C(Oc1cccc(N2C(=O)C3C4c5ccccc5C(c5ccccc54)C3C2=O)c1)c1ccco1` (configuration not stated) showed a response (percent of control binding) of 102%.
For `CC(C)(C)CN1C(=O)C(=O)NC[C@H]1Cc1cccc2ccccc12`, the response (percent of control binding) was 96.5%.
Molecule `CC(C)CCNC(=O)C1CCC(CNc2c(N3CCC(C)CC3)c(=O)c2=O)CC1` (configuration not stated) has a response (percent of control binding) of 99.2%.
For `Cc1ccc(S(=O)(=O)CC(=O)Nc2c(C)n(C)n(-c3ccccc3)c2=O)cc1`, the response (percent of control binding) was 97.4%.
`CCOC(=O)C1=C(C)NC(=O)N(C(C)=O)C1c1ccc(Cl)cc1` (configuration not stated) was tested, and the response (percent of control binding) was 103%.
Work on `CCCc1ccc(C(=O)[C@@H]2[C@@H](C(C)=O)N3c4ccc(F)cc4C=C[C@@H]3[C@@]23C(=O)Nc2ccccc23)cc1` yielded a response (percent of control binding) of 94.4%.
`Cc1ccc(N2C(=O)C3CC3C2=O)cc1` (configuration not stated) showed a response (percent of control binding) of 101%.
Work on `Cc1cc(NC(=O)COc2ccc(Cl)cc2Cl)n(CCC#N)n1` yielded a response (percent of control binding) of 99.5%.
`O=C(O)c1ccc2c3c(cccc13)C(=O)N(OS(=O)(=O)c1ccccc1)C2=O` showed a response (percent of control binding) of 98.5%.
In the case of `NC(=O)C1(N2CCCCC2)CCN(C(=S)Nc2ccc(Cl)cc2)CC1`, the response (percent of control binding) is reported as 129%.
`COc1ccc(/C(O)=C2\C(=O)C(=O)N(Cc3ccco3)C2c2ccc(OC)cc2OC)cc1` (configuration not stated) was tested, and the response (percent of control binding) was 98.3%.
With `CCOc1ccccc1NC(=O)CCN1CCN(S(=O)(=O)c2ccc(OC)cc2)CC1` the response (percent of control binding) was 99.6%.
`O=C(O)/C=C/c1ccc(OCCCF)cc1` showed a response (percent of control binding) of 98%.
Molecule `Cc1nc(Nc2ccc(S(=O)(=O)N3CCCC3)cc2)c2nnn(Cc3ccccc3)c2n1` has a response (percent of control binding) of 101%.
`Cc1ccc(N2C(=O)C(Cc3ccccc3)NC2=S)cc1` (configuration not stated) gave a response (percent of control binding) of 102%.
`COc1ccc(NC(=S)N2CCc3cc(OC)c(OC)cc3C2)cc1` showed a response (percent of control binding) of 103%.
In the case of `Cc1ccc(C)c(NC(=O)c2ccc(OC(=O)c3ccco3)cc2)c1`, the response (percent of control binding) is reported as 102%.
`C=CCn1c(Cn2nnc3ccccc32)nnc1SCC(=O)N/N=C/c1cc(Br)cc(OC)c1O` was tested, and the response (percent of control binding) was 5.17% (active).
For `Nc1ccc(C(=O)OCC(=O)NC2CCS(=O)(=O)C2)cc1[N+](=O)[O-]` (configuration not stated), the response (percent of control binding) was 6.98% (active).
Molecule `S=c1[nH]nc(CSCc2ccc(Cl)cc2Cl)n1-c1ccccc1` has a response (percent of control binding) of 92.7%.
For `CCCC(=O)N=c1sc2cccc(F)c2n1C`, the response (percent of control binding) was 37.2% (active).
Molecule `Cc1ccc(C(=O)N/C(=C/c2cccs2)C(=O)NCC2CCCO2)cc1` (configuration not stated) has a response (percent of control binding) of 103%.
With `CC(C)NC(=O)c1ccc(Sc2ccccc2)c([N+](=O)[O-])c1` the response (percent of control binding) was 103%.
In the case of `Cc1ccc(S(=O)(=O)N2CCC(C(=O)N[C@@H](C)C(=O)NCc3ccco3)CC2)cc1`, the response (percent of control binding) is reported as 103%.
`O=C(c1ccccc1)C(Cn1cncn1)C(Sc1ccccc1)c1ccccc1` (configuration not stated) was tested, and the response (percent of control binding) was 92.9%.
Work on `CC(=O)NC1C(OCc2ccccc2)OC(COC(C)=O)C(OC(C)=O)C1OC(C)=O` (configuration not stated) yielded a response (percent of control binding) of 105%.
`COc1cc(/C=C/C(=O)N2c3ccccc3Sc3ccc(C(F)(F)F)cc32)cc(OC)c1OC` showed a response (percent of control binding) of 101%.
`CCOC(=O)CNc1nc2ccccc2n2c(C)nnc12` was tested, and the response (percent of control binding) was 99.9%.
In the case of `Cc1cc(C)cc(N(CC(=O)Nc2c(C)n(C)n(-c3ccccc3)c2=O)S(C)(=O)=O)c1`, the response (percent of control binding) is reported as 1.54% (active).
`O=Cc1ccc(OCc2cn3ccccc3n2)cc1` was tested, and the response (percent of control binding) was 101%.
`O=C(Oc1ccccc1C(=S)N1CCCCC1)c1cc([N+](=O)[O-])cc([N+](=O)[O-])c1` gave a response (percent of control binding) of 95.2%.
In the case of `CCCCN1CCNC1=S`, the response (percent of control binding) is reported as 99.3%.
`O=C(CSc1nc2ccc(Nc3nc(N4CCOCC4)nc(N4CCOCC4)n3)cc2s1)NCc1ccco1` was tested, and the response (percent of control binding) was 98.3%.
With `NC(=O)C1(N2CCCCC2)CCN(C2CC(=O)N(Cc3ccc(N4CCCC4=O)cc3)C2=O)CC1` (configuration not stated) the response (percent of control binding) was 97.6%.
`CC1(C)C2CC=C(/C=N/NC(=O)c3ccc(Cl)cc3)C1C2` (configuration not stated) showed a response (percent of control binding) of 105%.
`CCOC(=O)C1CCCN(C(=O)/C=C/c2ccc(OC)cc2)C1` (configuration not stated) gave a response (percent of control binding) of 100%.
With `CC(C)Cc1nc(Nc2ccc(S(=O)(=O)N3CCCC3)cc2)c2nnn(Cc3ccccc3)c2n1` the response (percent of control binding) was 141% [activator] (active).
Molecule `O=S(=O)(c1ccc(Br)cc1)c1nc(-c2ccccc2)oc1NCc1cccnc1` has a response (percent of control binding) of 103%.
Molecule `N#Cc1nc(-c2ccc(OCc3ccccc3)cc2)oc1NCCCN1CCOCC1` has a response (percent of control binding) of 99.9%.
